Reference: PubChem BioAssay AID1159580 (chemical genetic matrix, 2015)
The campaign covered roughly 5,500 compounds. About 2,000 (36%) were called active. Not shown: some 18% with an inconclusive outcome. Cut-off read from the data, not from the text of the source: active = normalized growth mostly below about 0.91 (no sharp cut-off); inconclusive = no clear call, values can overlap the other calls; inactive = mostly above about 0.92. The list shows a part of the results.

Experiment: chemical genetic growth profiling, strain panel (AID 1159580);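 note: tested at 20 µM; growth read once vehicle control cultures reached saturation at 30 °C; 1 = growth at the plate median or of vehicle wells; lower values mean less growth of the strain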
Settings: growth OD

Measured: normalized growth

O=C(c1ccccc1)c1ccc2n1CCC2C(=O)O (stereo not drawn)
inactive: S. cerevisiae deletion strains, locus YKL009W, strain mrt4, active compounds read low 0.962 | S. cerevisiae deletion strains, locus YKL068W, active compounds read low 0.979 | S. cerevisiae deletion strains, locus YKL085W, strain MDH1 (second series), active compounds read low 0.99 | S. cerevisiae deletion strains, locus YKL085W, strain MDH1, active compounds read low 0.99 | S. cerevisiae deletion strains, locus YKL160W, strain elf1, active compounds read low 1.03 | S. cerevisiae deletion strains, locus YKL190W, strain CNB1, active compounds read low 0.999 | S. cerevisiae deletion strains, locus YKR001C, strain vps1, active compounds read low 0.98 | S. cerevisiae deletion strains, locus YKR026C, strain gcn3, active compounds read low 1 | S. cerevisiae deletion strains, locus YKR091W, strain srl3, active compounds read low 0.961 | S. cerevisiae deletion strains, locus YLL001W, strain dnm1, active compounds read low 1.01 | S. cerevisiae deletion strains, locus YLL026W, active compounds read low 0.999 | S. cerevisiae deletion strains, locus YLL041C, strain sdh2, active compounds read low 0.995 | S. cerevisiae deletion strains, locus YLR027C, strain aat2, active compounds read low 0.99 | S. cerevisiae deletion strains, locus YLR039C, strain RIC1, active compounds read low 1 | S. cerevisiae deletion strains, locus YLR058C, strain SHM2, active compounds read low 1 | S. cerevisiae deletion strains, locus YLR102C, strain apc9, active compounds read low 0.974 | S. cerevisiae deletion strains, locus YLR113W, strain HOG1, active compounds read low 1.01 | S. cerevisiae deletion strains, locus YLR221C, strain rsa3, active compounds read low 1.01 | S. cerevisiae deletion strains, locus YLR258W, strain gsy2, active compounds read low 0.985 | S. cerevisiae deletion strains, locus YLR262C, strain YPT6 (second series), active compounds read low 0.996 | S. cerevisiae deletion strains, locus YLR262C, strain YPT6, active compounds read low 0.965 | S. cerevisiae deletion strains, locus YLR268W, strain sec22, active compounds read low 0.97 | S. cerevisiae deletion strains, locus YLR320W, strain mms22, active compounds read low 0.966 | S. cerevisiae deletion strains, locus YLR330W, strain CHS5, active compounds read low 0.989 | S. cerevisiae deletion strains, locus YLR342W, strain FKS1 (second series), active compounds read low 0.998 | S. cerevisiae deletion strains, locus YLR342W, strain FKS1, active compounds read low 1 | S. cerevisiae deletion strains, locus YLR357W, strain rsc2, active compounds read low 1.02 | S. cerevisiae deletion strains, locus YLR370C, strain arc18, active compounds read low 1.01 | S. cerevisiae deletion strains, locus YLR371W, strain rom2, active compounds read low 0.962 | S. cerevisiae deletion strains, locus YLR384C, strain iki3, active compounds read low 0.998 | S. cerevisiae deletion strains, locus YLR418C, strain cdc73, active compounds read low 0.987 | S. cerevisiae deletion strains, locus YML016C, strain PPZ1, active compounds read low 0.998 | S. cerevisiae deletion strains, locus YML032C, strain rad52, active compounds read low 0.991 | S. cerevisiae deletion strains, locus YML120C, strain ndi1, active compounds read low 1.01 | S. cerevisiae deletion strains, locus YML124C, strain tub3, active compounds read low 0.982 | S. cerevisiae deletion strains, locus YMR058W, strain fet3, active compounds read low 0.978 | S. cerevisiae deletion strains, locus YMR078C, strain ctf18, active compounds read low 0.968 | S. cerevisiae deletion strains, locus YMR125W, strain sto1, active compounds read low 1.01 | S. cerevisiae deletion strains, locus YMR129W, active compounds read low 0.995 | S. cerevisiae deletion strains, locus YMR205C, strain PFK2, active compounds read low 1.01 | S. cerevisiae deletion strains, locus YMR223W, strain ubp8, active compounds read low 0.972 | S. cerevisiae deletion strains, locus YMR231W, strain pep5, active compounds read low 1 | S. cerevisiae deletion strains, locus YMR307W, strain GAS1, active compounds read low 0.985 | S. cerevisiae deletion strains, locus YNL067W, strain RPL9B, active compounds read low 1.02 | S. cerevisiae deletion strains, locus YNL071W, strain lat1, active compounds read low 0.977 | S. cerevisiae deletion strains, locus YNL128W, strain TEP1, active compounds read low 0.996 | S. cerevisiae deletion strains, locus YNL153C, strain GIM3, active compounds read low 0.998 | S. cerevisiae deletion strains, locus YNL175C, strain NOP13, active compounds read low 1 | S. cerevisiae deletion strains, locus YNL183C, strain NPR1, active compounds read low 0.973 | S. cerevisiae deletion strains, locus YNL197C, strain WHI3, active compounds read low 1.01 | S. cerevisiae deletion strains, locus YNL209W, strain ssb2, active compounds read low 0.985 | S. cerevisiae deletion strains, locus YNL224C, strain SQS1, active compounds read low 1.01 | S. cerevisiae deletion strains, locus YNL233W, strain BNI4, active compounds read low 1.03 | S. cerevisiae deletion strains, locus YNL248C, strain rpa49, active compounds read low 0.968 | S. cerevisiae deletion strains, locus YNL250W, strain rad50, active compounds read low 0.986 | S. cerevisiae deletion strains, locus YNL271C, strain bni1, active compounds read low 0.96 | S. cerevisiae deletion strains, locus YNL298W, strain CLA4, active compounds read low 0.969 | S. cerevisiae deletion strains, locus YNL307C, strain MCK1, active compounds read low 0.976 | S. cerevisiae deletion strains, locus YNL322C, strain KRE1 (second series), active compounds read low 0.982 | S. cerevisiae deletion strains, locus YNL322C, strain KRE1, active compounds read low 1.01 | S. cerevisiae deletion strains, locus YNR049C, strain mso1, active compounds read low 0.983 | S. cerevisiae deletion strains, locus YNR052C, strain pop2, active compounds read low 0.97 | S. cerevisiae deletion strains, locus YOL006C, strain TOP1, active compounds read low 1.05 | S. cerevisiae deletion strains, locus YOL012C, strain htz1 0.945 | S. cerevisiae deletion strains, locus YOL147C, strain pex11, active compounds read low 0.982 | S. cerevisiae deletion strains, locus YOR001W, strain rrp6, active compounds read low 1.01 | S. cerevisiae deletion strains, locus YOR061W, strain CKA2, active compounds read low 0.997 | S. cerevisiae deletion strains, locus YOR069W, strain VPS5, active compounds read low 0.994 | S. cerevisiae deletion strains, locus YOR070C, strain gyp1, active compounds read low 1 | S. cerevisiae deletion strains, locus YOR080W, strain dia2, active compounds read low 1.01 | S. cerevisiae deletion strains, locus YOR083W, strain WHI5 (second series), active compounds read low 1.03 | S. cerevisiae deletion strains, locus YOR083W, strain WHI5, active compounds read low 1.04 | S. cerevisiae deletion strains, locus YOR106W, strain vam3, active compounds read low 1.03 | S. cerevisiae deletion strains, locus YOR136W, strain idh2, active compounds read low 0.971 | S. cerevisiae deletion strains, locus YOR144C, strain elg1, active compounds read low 0.982 | S. cerevisiae deletion strains, locus YOR184W, strain ser1, active compounds read low 0.964 | S. cerevisiae deletion strains, locus YOR231W, strain MKK1, active compounds read low 1.02 | S. cerevisiae deletion strains, locus YOR265W, strain rbl2, active compounds read low 1 | S. cerevisiae deletion strains, locus YOR270C, strain vph1, active compounds read low 0.972 | S. cerevisiae deletion strains, locus YOR290C, strain snf2, active compounds read low 0.962 | S. cerevisiae deletion strains, locus YOR316C, strain cot1, active compounds read low 0.956 | S. cerevisiae deletion strains, locus YPL051W, strain arl3, active compounds read low 1.04 | S. cerevisiae deletion strains, locus YPL055C, strain LGE1, active compounds read low 1.02 | S. cerevisiae deletion strains, locus YPL078C, strain atp4, active compounds read low 1.01 | S. cerevisiae deletion strains, locus YPL106C, strain sse1, active compounds read low 0.978 | S. cerevisiae deletion strains, locus YPL240C, strain hsp82, active compounds read low 1 | S. cerevisiae deletion strains, locus YPL256C, strain CLN2, active compounds read low 1.01 | S. cerevisiae deletion strains, locus YPR119W, strain clb2, active compounds read low 0.961 | S. cerevisiae deletion strains, locus YPR141C, strain kar3, active compounds read low 0.977 | S. cerevisiae deletion strains, locus YPR163C, strain tif3, active compounds read low 0.978 | S. cerevisiae deletion strains, locus YPR167C, strain met16, active compounds read low 0.976 | S. cerevisiae deletion strains, strain wtn01, active compounds read low 0.985 | S. cerevisiae strains, strain wild type, active compounds read low 1
